Measurements from the supplement of paper PMC12645437, “Orthogonal IMiD-Degron Pairs Induce Selective Protein Degradation in Cells” (ACS Chemical Biology, 2025).
Over roughly 8,300 sequences, “log2 fold change of degron read counts, EGFP-low vs EGFP+ sorted cells (limma voom), compound-induced degradation” has its median near -1.1; the highest 2% begin near 3.2. Many of the other results were omitted from the sample, so the highest values are more common in it than they were.

T1: CRBN, Q96SW2
T1 chain: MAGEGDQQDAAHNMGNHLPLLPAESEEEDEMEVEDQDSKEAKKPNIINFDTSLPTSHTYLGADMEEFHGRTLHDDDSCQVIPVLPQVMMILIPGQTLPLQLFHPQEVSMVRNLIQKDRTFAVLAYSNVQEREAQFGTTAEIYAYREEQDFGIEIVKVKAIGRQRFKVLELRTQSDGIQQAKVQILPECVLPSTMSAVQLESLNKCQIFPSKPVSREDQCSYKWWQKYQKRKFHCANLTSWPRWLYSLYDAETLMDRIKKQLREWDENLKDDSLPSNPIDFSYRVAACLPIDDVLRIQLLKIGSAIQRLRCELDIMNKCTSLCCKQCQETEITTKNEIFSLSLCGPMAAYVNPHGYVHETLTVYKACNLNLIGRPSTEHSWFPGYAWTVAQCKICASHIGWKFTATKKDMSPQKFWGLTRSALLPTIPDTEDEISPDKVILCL


Target: T1, CRBN, Q96SW2
Test: log2 fold change of degron read counts, EGFP-low vs EGFP+ sorted cells (limma voom), compound-induced degradation; higher = more compound-induced degradation of the degron-EGFP fusion; degrons are variants of IKZF1/3 zinc finger 2; compound dose not given here
Details: Jurkat, 18 h
[1] = compound: compound 19 (5-tert-butyl-thalidomide)
[2] = compound: compound 22 (5-morpholino-thalidomide)
[3] = compound: compound 33 (diphenyl IMiD analogue)
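Note: pooled lentiviral library of zinc finger degron-EGFP fusions in mCherry-positive Jurkat cells, FACS-sorted after compound exposure, with degron abundance counted by next-generation sequencing.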

Sequence	log2 fold change of degron read counts [1]	log2 fold change of degron read counts [2]	log2 fold change of degron read counts [3]	log2 fold change of degron read counts (compound: thalidomide)
FWCNVCGAPFTQKGNLLRHIKL [46F_47W_49N_50V_52G_53A_54P_55F_67L_, Q9UKT9]	1.34	1.28	0.648	-0.594
FNCNQCGRAFTQKGNLLRHIKL [46F_47N_49N_50Q_52G_53R_54A_55F_67L_, Q9UKT9]	-2.53	-3	-2.84	-2.82
FLCNQCGRKFTQKGNLLRHIKL [46F_47L_49N_50Q_52G_53R_54K_55F_67L_, Q9UKT9]	-3.07	-2.98	-2.46	-1.94
FTCEVCGADFTQKGNLLRHIKL [46F_47T_49E_50V_52G_53A_54D_55F_67L_, Q9UKT9]	-1.27	-0.646	-0.114	0.571
FWCDVCGAFFTQKGNLLRHIKL [46F_47W_49D_50V_52G_53A_54F_55F_67L_, Q9UKT9]	0.953	1.36	-0.00384	-1.88
FECNVCGAIFTQKGNLLRHIKL [46F_47E_49N_50V_52G_53A_54I_55F_67L_, Q9UKT9]	-2.34	-1.7	-0.347	0.492
FVCEQCGAIFTQKGNLLRHIKL [46F_47V_49E_50Q_52G_53A_54I_55F_67L_, Q9UKT9]	-2.11	-2.38	-0.483	-1.05
FHCPICGAKFTQKGNLLRHIKL [46F_47H_49P_50I_52G_53A_54K_55F_67L_, Q9UKT9]	2.6	2.09	-0.0644	0.674
FWCPICGAKFTQKGNLLRHIKL [46F_47W_49P_50I_52G_53A_54K_55F_67L_, Q9UKT9]	2.94	3.43	1.1	0.827
FRCPICGAKFTQKGNLLRHIKL [46F_47R_49P_50I_52G_53A_54K_55F_67L_, Q9UKT9]	-0.704	0.123	0.417	0.809
FFCDQCGANFTQKGNLLRHIKL [46F_47F_49D_50Q_52G_53A_54N_55F_67L_, Q9UKT9]	-0.567	-0.255	-1.24	-2.4
FSCDVCGAPFTQKGNLLRHIKL [46F_47S_49D_50V_52G_53A_54P_55F_67L_, Q9UKT9]	0.883	-0.0159	-0.896	-0.557
LQCNQCGFHCTQKGNLLRHIKL [46L_47Q_49N_50Q_52G_53F_54H_55C_67L_, Q9UKT9]	-2.12	-2.37	-2.09	-1.42
FFCNQCGHGFTQKGNLLRHIKL [46F_47F_49N_50Q_52G_53H_54G_55F_67L_, Q9UKT9]	-2.03	-2.15	-2.79	-2.52
LKCPICGFMCTQKGNLLRHIKL [46L_47K_49P_50I_52G_53F_54M_55C_67L_, Q9UKT9]	-1.07	-2.03	-1.81	-0.667
LVCPICGFMCTQKGNLLRHIKL [46L_47V_49P_50I_52G_53F_54M_55C_67L_, Q9UKT9]	0.688	2.15	2.09	2.63
LWCPICGFMCTQKGNLLRHIKL [46L_47W_49P_50I_52G_53F_54M_55C_67L_, Q9UKT9]	2.86	3.37	2.86	1.56
LTCPICGFMCTQKGNLLRHIKL [46L_47T_49P_50I_52G_53F_54M_55C_67L_, Q9UKT9]	0.987	1.84	2.27	2.3
LQCPICGFMCTQKGNLLRHIKL [46L_47Q_49P_50I_52G_53F_54M_55C_67L_, Q9UKT9]	0.655	2.15	2.04	3.55
LGCPICGFMCTQKGNLLRHIKL [46L_47G_49P_50I_52G_53F_54M_55C_67L_, Q9UKT9]	3.42	1.83	1.01	0.537
LSCPICGFMCTQKGNLLRHIKL [46L_47S_49P_50I_52G_53F_54M_55C_67L_, Q9UKT9]	1.79	1.66	1.67	1.42
LECPICGFMCTQKGNLLRHIKL [46L_47E_49P_50I_52G_53F_54M_55C_67L_, Q9UKT9]	-0.459	-0.68	1.22	2.37
LYCPICGFMCTQKGNLLRHIKL [46L_47Y_49P_50I_52G_53F_54M_55C_67L_, Q9UKT9]	3.14	2.92	2.43	1.14
FVCPQCGAFFTQKGNLLRHIKL [46F_47V_49P_50Q_52G_53A_54F_55F_67L_, Q9UKT9]	-1.99	-1.44	-0.515	-0.988
FCCPICGHFFTQKGNLLRHIKL [46F_47C_49P_50I_52G_53H_54F_55F_67L_, Q9UKT9]	-1.42	-2.1	-1.42	-1.48
FACEICGHNFTQKGNLLRHIKL [46F_47A_49E_50I_52G_53H_54N_55F_67L_, Q9UKT9]	-2.91	-3.62	-3.22	-3.1
FECSVCGHHFTQKGNLLRHIKL [46F_47E_49S_50V_52G_53H_54H_55F_67L_, Q9UKT9]	-3.39	-3.71	-3.71	-3.11
FRCPICGHVFTQKGNLLRHIKL [46F_47R_49P_50I_52G_53H_54V_55F_67L_, Q9UKT9]	-2.24	-2.31	-0.964	-1.86
